Laboratory results from PubChem BioAssay (NCI).
Compounds without any hit were thinned out: in the full panel of roughly 83,000, 20% have a hit.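 Cells were grown in 96-well plates and exposed to the test compound at a single concentration for 48 hours; results are reported as percent growth, with values below 10 considered active.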 Values without a mark were called inactive. Activity calls are given as the source filed them.

Assays:
Assay in all cases: NCI-60 one-dose screen, 48 h (100 = growth as untreated, 0 = no growth, -100 = all killed)
Conditions in all cases: 10 µM unless noted
DU-145 prostate = tested on: DU-145 prostate
K-562 leukemia = tested on: K-562 leukemia
MALME-3M melanoma = tested on: MALME-3M melanoma
MDA-MB-231 breast = tested on: MDA-MB-231 breast
RXF 393 renal = tested on: RXF 393 renal
SF-268 CNS = tested on: SF-268 CNS
SF-295 CNS = tested on: SF-295 CNS
UACC-257 melanoma = tested on: UACC-257 melanoma
M14 melanoma = tested on: M14 melanoma
HCT-15 colon = tested on: HCT-15 colon
HT29 colon = tested on: HT29 colon
SNB-75 CNS = tested on: SNB-75 CNS
SNB-19 CNS = tested on: SNB-19 CNS
PC-3 prostate = tested on: PC-3 prostate
SK-MEL-5 melanoma = tested on: SK-MEL-5 melanoma
UACC-62 melanoma = tested on: UACC-62 melanoma
SK-MEL-28 melanoma = tested on: SK-MEL-28 melanoma
U251 CNS = tested on: U251 CNS
LOX IMVI melanoma = tested on: LOX IMVI melanoma
SF-539 CNS = tested on: SF-539 CNS

Row | SMILES | growth (DU-145 prostate) | growth (K-562 leukemia) | growth (MALME-3M melanoma) | growth (MDA-MB-231 breast) | growth (RXF 393 renal) | growth (SF-268 CNS) | growth (SF-295 CNS) | growth (UACC-257 melanoma) | growth (M14 melanoma) | growth (HCT-15 colon) | growth (HT29 colon) | growth (SNB-75 CNS) | growth (SNB-19 CNS) | growth (PC-3 prostate) | growth (SK-MEL-5 melanoma) | growth (UACC-62 melanoma) | growth (SK-MEL-28 melanoma) [%] | growth (U251 CNS) | growth (LOX IMVI melanoma) | growth (SF-539 CNS)
1 | COc1c(C2CC(=O)Nc3c2cnn3Cc2ccco2)cc2c(c1OC)OCO2 (centres undefined) | 5.85% (active) | 5.69% (active) | 55.7% | 16% | -30% (active) | 34.1% | -20.6% (active) | 68.4% | 9.85% (active) | 18.5% | 11.2% | 8.9% (active) | 50.6% | 24.6% | 3.98% (active) | 35.4% | 40.7 | – | – | –
2 | O=S(=O)(NCCCNc1cc(-c2cn(-c3ccccc3)nc2-c2cccc(O)c2)ccn1)c1ccccc1 | 53.7% | 1.96% (active) | 37.2% | 9.24% (active) | 36.7% | 52.8% | 11% | – | 46.2% | 9.91% (active) | 14.8% | 51% | 77.5% | 21.5% | 15.4% | 50.1% | – | 41.3% | 17% | –
3 | O=C1c2cc3c(cc2-c2c1c1cc(F)c(F)cc1c(=O)n2C[C@H](O)CO)OCO3 | 1.97% (active) | 6.33% (active) | -21.3% (active) | 5.4% (active) | -51.5% (active) | 6.49% (active) | -7.95% (active) | -37.2% (active) | 1.79% (active) | 1.58% (active) | – | 4.14% (active) | 6.51% (active) | 8.59% (active) | -91.5% (active) | -48.2% (active) | 10.1 | -15.5% (active) | -45.4% (active) | –
4 | COc1ccc(CNc2nccnn2)cc1 | 112% | 96.2% | 100% | 106% | 88.1% | 103% | 101% | 107% | 96% | 111% | 97.8% | 85.6% | 102% | 101% | 101% | – | 97.7 | – | 105% | –
5 | COc1cnc2c(c1)C(=O)c1c-2n(CCCN2CCNCC2)c(=O)c2cc([N+](=O)[O-])ccc12 | -85.1% (active) | -50.1% (active) | -71.4% (active) | -77.4% (active) | 0.0319% (active) | -66.6% (active) | -14.7% (active) | 46.3% | -83.1% (active) | -80.7% (active) | – | 2.92% (active) | -40.7% (active) | -82.3% (active) | -7.99% (active) | -82% (active) | – | -93.3% (active) | -86.5% (active) | –
6 | Cn1cc(-c2nc(-c3c[nH]c4ccccc34)cs2)c2cccnc21 | 31.6% | 18% | 54.7% | 30.6% | 27.9% | 52.4% | 11.5% | 61.5% | 19.6% | 30% | – | -6.18% (active) | 51.6% | 32.5% | 21.6% | 51.4% | 52.4 | 26.6% | 39.4% | –
7 | CCN(CC)CCCCNc1ccc(NCCCCN(CC)CC)c2c1C(=O)c1ccccc1C2=O | 94.1% | 1.87% (active) | 132% | 80.5% | 74.9% | 101% | 110% | 97.9% | -36.6% (active) | 76.2% | -54.8% (active) | 142% | 106% | 94.1% | 106% | 111% | 116 | – | -56.6% (active) | –
8 | Oc1c(Cl)cc(Cl)cc1CNc1nccnn1 | 101% | 125% | 93.9% | 104% | 108% | 96.6% | 101% | 105% | 91.9% | 101% | – | 78.1% | 95.8% | – | 102% | – | 106 | 102% | 99.4% | –
9 | C=C(CN1CCN(c2cccc(C(F)(F)F)n2)CC1)c1ccc(C(=O)Nc2ccccc2N)cc1 | -23.7% (active) | 3.45% (active) | 20% | 33.5% | -19.5% (active) | – | 8.13% (active) | 16.6% | 18.5% | 12.9% | -23.3% (active) | 7.18% (active) | – | 22.6% | -62.2% (active) | 26.9% | – | – | 8.1% (active) | 6.53% (active)
